Several values for one entry are separate records, joined by “and”; a condition that tells them apart may be missing. Identical values can stand only once. Activity calls are given as the source filed them.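 How the source made its calls: active means compounds whose GFP signal falls below 65% of the DMSO control level; inconclusive means fewer than 70 yeast cells counted in the well; inactive means the rest.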
Assay: TOR branch reporter RPL19A-GFP response – cell-based, S. cerevisiae, third cherry pick, flow cytometry, confirmation (AID 504336);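 further: median GFP fluorescence of all gated yeast cells by flow cytometry; ratio of well median fluorescence to plate mean of DMSO wells with DMSO = 100%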
Settings: S. cerevisiae RPL19A-GFP strain, 3 h, at 10 µM, hits give low values

GFP response relative to DMSO, inactive:
COc1ccccc1Nc1nc(NCC(C)C)nc(N)c1[N+](=O)[O-] 102%
CCCC(=O)Nn1cnc2c(c1=O)C1(CCCC1)Cc1ccccc1-2 102%
O=c1cc(C(F)(F)F)[nH]c2c(OC(F)(F)F)cccc12 101%
CC(=O)Nc1ccc(-c2nc3ccccc3o2)cc1 99.6%
O=C(O)c1ccc2cccnc2c1O 100%
COc1ccccc1Nc1nc(NCCCN(C)C)nc(N)c1[N+](=O)[O-] 99.1%
Cc1ccc2c(Cl)cc(Cl)c(OCC(=O)O)c2n1 104%
CSc1nc(Nc2ccc(Cl)cc2)c(C#N)c(=O)[nH]1 98.3%
C/C(=C\C(=O)c1ccccc1)Nc1cccc(O)c1 98%
CCCCC(=O)NCCc1cc2c(OC)ccc(OC)c2[nH]c1=O 97.5%
Cc1nc(Nc2ccc(Br)cc2Br)c([N+](=O)[O-])c(=O)[nH]1 100%
COc1cccc(OCc2cc(C(=O)N3CCN(C)C(c4ccccc4)C3)no2)c1 (centres undefined) 96.5%
Oc1c(Cl)cc(Cl)c2cccnc12 81.6%
O=C(O)c1ccccc1-c1ccccc1C(=O)Nc1ccc(-c2nc3cc(Cl)ccc3o2)cc1 98.5%
COc1ccccc1-c1cc(C(F)(F)F)nc(S(=O)(=O)CCCC(=O)O)n1 102%
Cc1ccc(Nc2cc(=O)[nH]c(=O)[nH]2)cc1Cl 100%
CCc1sc(C(=O)Nc2nc(-c3ccccn3)cs2)cc1C 101%
Cc1nc2c(O)cccc2cc1CO 102%
O=C(O)c1ccc(C=NNC(=O)c2cccc3ccccc23)cc1 97.2%
Brc1ccc2ncnc(NCc3ccccc3)c2c1 102%
O=C(Nc1cccc2ccccc12)ON=C1CCCCC1 101%
Cc1ccc2c(Cl)cc(Cl)c(O)c2n1 82.6%
O=C1c2ccccc2C(=O)c2c1cccc2N(CCO)CCO 99.8%
CN(C)CCCNc1cc(O)c2ncccc2c1 103%
COc1cccc2c(Cl)c(CCCl)c(C)nc12 99.3%
C=CCNc1ncnc2ccc(Br)cc12 99.3%
Cc1cccc(Nc2cc(=O)[nH]c(=O)[nH]2)c1 100%
C/C(=N\NC(=O)c1ccccc1)c1ccccc1F 98.3%
CC(=O)NCCOc1cccc2cccnc12 102%
COc1ccccc1Nc1nc(NCCC(C)C)nc(N)c1[N+](=O)[O-] 97.8%
NC(=O)COc1cccc2cccnc12 102%
COc1ccccc1-c1cc(C(F)(F)F)nc(S(C)(=O)=O)n1 96.2%
Nc1cc(C(=O)O)c(N)c2c1C(=O)c1ccccc1C2=O 98.5%
Cc1cc(C)c(NC(=O)CC(=O)c2ccccc2)c(Cl)c1 97.8%
Cc1cc(C)c2ccc(N)nc2c1O 101%
Nc1c(C(=O)O)ccc2c1C(=O)c1ccccc1C2=O 101%
O=C(N/N=C/c1ccccc1O)c1cccc2ccccc12 97%
COCC(C)NC(=O)CCS(=O)(=O)c1nc(-c2ccc(OC)cc2)cc(C(F)(F)F)n1 (centres undefined) 98.3% and 102%
O=C(Nc1cccc(Cl)c1)ON=C1c2ccccc2-c2ccccc21 102%
